The record followed here is article PMC7862700, “An all-to-all approach to the identification of sequence-specific readers for epigenetic DNA modifications on cytosine”.

What all share (assay): DAPPL (digital affinity profiling via proximity ligation, sequencing); 10 mM Tris-HCl pH 7.5, 50 mM NaCl, 1 mM DTT, 4% glycerol, room temperature, 30 min; GST-TFs on glutathione beads, 16-mer random dsDNA library, 0.1% formaldehyde crosslink after washing; high values mean tight binding
Assay [1] addresses T1, FEV (Homo sapiens, UniProt Q99581 1-238).
T1 sequence: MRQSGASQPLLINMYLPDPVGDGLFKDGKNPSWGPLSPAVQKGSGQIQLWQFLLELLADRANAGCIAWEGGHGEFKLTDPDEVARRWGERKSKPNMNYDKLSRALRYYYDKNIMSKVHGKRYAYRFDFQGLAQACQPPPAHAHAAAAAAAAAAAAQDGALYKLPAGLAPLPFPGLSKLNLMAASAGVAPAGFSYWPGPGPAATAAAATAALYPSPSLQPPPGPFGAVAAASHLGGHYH
As to conditions: protein: recombinant; tags: N-terminal GST; dsDNA, one strand shown. The essentials:
(§1)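 Human transcription factors fused to GST were expressed in yeast, captured on glutathione beads, given DNA barcodes and pooled with a GST-only negative control. Pools were incubated with 200 nmole of a 16-mer random double-stranded DNA library in Tris/NaCl/DTT/glycerol buffer at room temperature for 30 min. They were then washed, crosslinked with 0.1% formaldehyde, proximity-ligated (BsaI/T4 ligase, 1 h, 37 °C), PCR-amplified and sequenced on an Illumina NextSeq500. Binding signal is each 6-mer's read frequency for a factor divided by its frequency for the GST control.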

Assay [2] concerns the target ETV5 (Homo sapiens, UniProt P41161 1-510). Particulars: protein: recombinant; tags: N-terminal GST; dsDNA, one strand shown. In a few lines: as §1
In assay [3] the target is HSF1 (Homo sapiens, UniProt Q00613 1-529). As to conditions: protein: recombinant; tags: N-terminal GST; chain copies: 3; dsDNA, one strand shown. The essentials: as §1
Chain of HSF1 (Q00613 whole entry): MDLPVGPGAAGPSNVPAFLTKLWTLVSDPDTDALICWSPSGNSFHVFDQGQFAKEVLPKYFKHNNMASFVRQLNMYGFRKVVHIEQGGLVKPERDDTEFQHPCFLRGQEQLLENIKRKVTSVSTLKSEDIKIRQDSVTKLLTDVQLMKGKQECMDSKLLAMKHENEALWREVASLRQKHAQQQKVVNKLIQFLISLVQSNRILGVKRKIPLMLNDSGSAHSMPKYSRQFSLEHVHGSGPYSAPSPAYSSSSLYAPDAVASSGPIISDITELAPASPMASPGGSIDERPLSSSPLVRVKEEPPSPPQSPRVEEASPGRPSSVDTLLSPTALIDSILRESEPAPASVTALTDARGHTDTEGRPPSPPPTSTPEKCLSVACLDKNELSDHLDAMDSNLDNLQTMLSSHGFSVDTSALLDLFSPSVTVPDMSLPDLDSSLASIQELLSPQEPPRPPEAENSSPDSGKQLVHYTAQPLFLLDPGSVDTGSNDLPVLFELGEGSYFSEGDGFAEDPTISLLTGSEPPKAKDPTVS
For assay [4], the target named is T2, SPIC (Homo sapiens, UniProt Q8N5J4 1-248).
T2 sequence: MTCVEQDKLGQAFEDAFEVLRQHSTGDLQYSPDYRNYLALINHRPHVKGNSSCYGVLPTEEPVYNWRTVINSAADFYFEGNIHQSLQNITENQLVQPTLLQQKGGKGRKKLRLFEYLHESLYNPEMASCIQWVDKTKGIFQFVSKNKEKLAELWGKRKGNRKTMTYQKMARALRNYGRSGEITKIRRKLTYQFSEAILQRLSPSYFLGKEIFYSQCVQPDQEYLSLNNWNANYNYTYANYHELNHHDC
As to conditions: protein: recombinant; tags: N-terminal GST; dsDNA, one strand shown. The essentials: as §1

In assay [5] the target is ELF4 (Homo sapiens, UniProt Q99607 1-663). As to conditions: protein: recombinant; tags: N-terminal GST; dsDNA, one strand shown. In a few lines: as §1
Chain of ELF4 (Q99607 whole entry): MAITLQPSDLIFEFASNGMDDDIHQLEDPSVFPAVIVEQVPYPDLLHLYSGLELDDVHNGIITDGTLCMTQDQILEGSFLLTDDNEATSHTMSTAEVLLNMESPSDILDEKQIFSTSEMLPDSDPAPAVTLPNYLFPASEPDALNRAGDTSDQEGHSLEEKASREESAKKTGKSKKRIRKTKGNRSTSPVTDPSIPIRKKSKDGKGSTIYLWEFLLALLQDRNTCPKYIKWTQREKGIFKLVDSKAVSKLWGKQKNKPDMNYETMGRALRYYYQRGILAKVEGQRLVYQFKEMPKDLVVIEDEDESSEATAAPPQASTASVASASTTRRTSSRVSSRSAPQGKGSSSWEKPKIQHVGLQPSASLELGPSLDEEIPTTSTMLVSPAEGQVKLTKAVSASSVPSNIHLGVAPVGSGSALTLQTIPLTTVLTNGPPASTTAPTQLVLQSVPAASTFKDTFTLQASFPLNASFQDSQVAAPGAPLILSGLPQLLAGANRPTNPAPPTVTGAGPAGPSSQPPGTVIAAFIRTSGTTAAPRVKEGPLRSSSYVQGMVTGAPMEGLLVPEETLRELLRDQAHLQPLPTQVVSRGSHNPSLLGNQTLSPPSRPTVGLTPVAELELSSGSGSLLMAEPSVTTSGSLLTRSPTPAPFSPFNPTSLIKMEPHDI
The target of assay [6] is T3, ELK4 (Homo sapiens, UniProt P28324-2 1-405).
T3 sequence: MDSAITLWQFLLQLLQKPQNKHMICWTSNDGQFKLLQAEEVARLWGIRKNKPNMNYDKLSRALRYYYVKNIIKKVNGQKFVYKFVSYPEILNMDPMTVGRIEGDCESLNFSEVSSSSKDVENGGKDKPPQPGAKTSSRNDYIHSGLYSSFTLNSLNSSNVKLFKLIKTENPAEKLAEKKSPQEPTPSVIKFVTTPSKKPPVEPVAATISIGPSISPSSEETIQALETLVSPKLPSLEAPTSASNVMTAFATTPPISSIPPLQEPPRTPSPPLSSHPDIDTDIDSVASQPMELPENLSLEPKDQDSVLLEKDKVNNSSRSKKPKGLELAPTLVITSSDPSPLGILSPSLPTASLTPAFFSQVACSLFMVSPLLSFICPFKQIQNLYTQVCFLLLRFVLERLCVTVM
Particulars: protein: recombinant; tags: N-terminal GST; dsDNA, one strand shown. In a few lines: as §1

Assay [7] has as its target T4, ETV2 (Homo sapiens, UniProt O00321 1-342).
T4 sequence: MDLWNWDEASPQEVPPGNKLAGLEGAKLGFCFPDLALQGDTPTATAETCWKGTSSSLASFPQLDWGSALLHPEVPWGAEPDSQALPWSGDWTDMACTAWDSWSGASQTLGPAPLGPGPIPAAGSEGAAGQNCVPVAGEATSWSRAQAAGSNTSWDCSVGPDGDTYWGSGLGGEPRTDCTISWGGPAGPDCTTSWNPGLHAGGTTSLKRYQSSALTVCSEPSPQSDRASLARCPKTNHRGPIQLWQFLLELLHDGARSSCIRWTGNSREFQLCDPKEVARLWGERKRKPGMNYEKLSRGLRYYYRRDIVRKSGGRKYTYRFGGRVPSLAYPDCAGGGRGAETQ
Particulars: protein: recombinant; tags: N-terminal GST; dsDNA, one strand shown. In a few lines:
as §1

Assay [8] addresses T5, ELF3 (Homo sapiens, UniProt P78545 1-371).
T5 sequence: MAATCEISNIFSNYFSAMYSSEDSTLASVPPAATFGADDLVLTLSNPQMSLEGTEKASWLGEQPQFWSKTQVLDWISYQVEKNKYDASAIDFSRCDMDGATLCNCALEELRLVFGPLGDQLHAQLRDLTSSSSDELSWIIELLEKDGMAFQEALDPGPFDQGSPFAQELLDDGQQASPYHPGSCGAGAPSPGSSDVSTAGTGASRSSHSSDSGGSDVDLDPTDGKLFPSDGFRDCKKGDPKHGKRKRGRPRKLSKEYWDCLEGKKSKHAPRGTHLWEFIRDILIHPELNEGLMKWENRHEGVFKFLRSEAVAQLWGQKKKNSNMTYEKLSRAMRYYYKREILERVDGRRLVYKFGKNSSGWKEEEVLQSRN
Particulars: protein: recombinant; tags: N-terminal GST; dsDNA, one strand shown. The essentials:
as §1

Assay [9] has as its target CRX (Homo sapiens, UniProt O43186 1-299). As to conditions: protein: recombinant; tags: N-terminal GST; dsDNA, one strand shown. The essentials:
as §1

Assay [10] deals with ETV1 (Homo sapiens, UniProt P50549 1-477). Particulars: protein: recombinant; tags: N-terminal GST; dsDNA, one strand shown. In a few lines:
as §1

In assay [11] the target is T6, ERF (Homo sapiens, UniProt P50548 1-548).
T6 sequence: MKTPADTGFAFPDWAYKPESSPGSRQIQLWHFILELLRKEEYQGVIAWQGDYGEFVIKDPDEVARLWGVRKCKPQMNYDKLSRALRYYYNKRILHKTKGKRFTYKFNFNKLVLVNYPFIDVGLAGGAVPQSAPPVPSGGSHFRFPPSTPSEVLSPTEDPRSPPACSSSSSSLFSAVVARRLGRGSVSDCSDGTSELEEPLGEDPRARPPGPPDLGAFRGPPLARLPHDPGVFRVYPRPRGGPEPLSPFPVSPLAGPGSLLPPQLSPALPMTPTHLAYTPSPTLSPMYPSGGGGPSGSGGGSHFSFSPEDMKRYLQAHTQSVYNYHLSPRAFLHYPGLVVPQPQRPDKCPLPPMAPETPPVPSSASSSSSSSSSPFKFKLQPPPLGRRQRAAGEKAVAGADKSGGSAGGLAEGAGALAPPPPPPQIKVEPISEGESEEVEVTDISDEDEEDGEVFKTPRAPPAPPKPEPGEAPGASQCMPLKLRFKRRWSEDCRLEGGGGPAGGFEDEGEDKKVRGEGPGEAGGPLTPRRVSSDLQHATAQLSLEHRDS
Particulars: protein: recombinant; tags: N-terminal GST; dsDNA, one strand shown. In a few lines: as §1

Assay [12] deals with T7, ETV3L (Homo sapiens, UniProt Q6ZN32 1-361).
T7 sequence: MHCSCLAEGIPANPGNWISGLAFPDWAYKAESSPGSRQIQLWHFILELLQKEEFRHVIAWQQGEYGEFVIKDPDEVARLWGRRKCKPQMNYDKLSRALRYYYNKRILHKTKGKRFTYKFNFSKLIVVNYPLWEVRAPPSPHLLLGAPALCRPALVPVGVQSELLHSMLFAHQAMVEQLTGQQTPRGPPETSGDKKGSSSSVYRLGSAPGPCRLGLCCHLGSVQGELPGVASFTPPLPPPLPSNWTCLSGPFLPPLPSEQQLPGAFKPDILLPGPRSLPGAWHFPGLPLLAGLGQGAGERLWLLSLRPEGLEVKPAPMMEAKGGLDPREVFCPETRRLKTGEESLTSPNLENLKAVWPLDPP
Particulars: protein: recombinant; tags: N-terminal GST; dsDNA, one strand shown. In a few lines:
as §1

The target of assay [13] is T8, ETS2 (Homo sapiens, UniProt P15036 1-469).
T8 sequence: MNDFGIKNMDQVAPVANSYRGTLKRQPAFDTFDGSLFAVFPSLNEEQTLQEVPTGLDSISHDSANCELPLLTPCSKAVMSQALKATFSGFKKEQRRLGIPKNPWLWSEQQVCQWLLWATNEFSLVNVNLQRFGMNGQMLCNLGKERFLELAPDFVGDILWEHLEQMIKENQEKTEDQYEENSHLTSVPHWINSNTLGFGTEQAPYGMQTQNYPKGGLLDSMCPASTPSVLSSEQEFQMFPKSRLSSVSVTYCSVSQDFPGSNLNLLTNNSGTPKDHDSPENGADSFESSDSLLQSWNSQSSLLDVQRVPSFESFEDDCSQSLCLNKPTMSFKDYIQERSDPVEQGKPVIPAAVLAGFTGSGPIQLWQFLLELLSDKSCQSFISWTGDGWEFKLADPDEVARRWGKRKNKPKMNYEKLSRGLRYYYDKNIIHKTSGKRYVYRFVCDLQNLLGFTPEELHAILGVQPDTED
Particulars: protein: recombinant; tags: N-terminal GST; dsDNA, one strand shown. In a few lines:
as §1

In assay [14] the target is T9, SPDEF (Homo sapiens, UniProt O95238 1-335).
T9 sequence: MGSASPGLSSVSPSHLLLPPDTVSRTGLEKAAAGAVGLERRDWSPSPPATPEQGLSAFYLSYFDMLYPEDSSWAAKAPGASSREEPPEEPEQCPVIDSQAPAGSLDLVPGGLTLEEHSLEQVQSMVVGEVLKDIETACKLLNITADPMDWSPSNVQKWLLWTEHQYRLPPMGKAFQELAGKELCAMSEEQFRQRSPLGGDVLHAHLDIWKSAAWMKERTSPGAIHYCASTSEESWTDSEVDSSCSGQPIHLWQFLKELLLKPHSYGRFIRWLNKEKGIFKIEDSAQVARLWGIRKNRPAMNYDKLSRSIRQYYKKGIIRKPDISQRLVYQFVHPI
Particulars: protein: recombinant; tags: N-terminal GST; dsDNA, one strand shown. The essentials: as §1

For assay [15], the target named is T10, ETV7 (Homo sapiens, UniProt Q9Y603 1-341).
T10 sequence: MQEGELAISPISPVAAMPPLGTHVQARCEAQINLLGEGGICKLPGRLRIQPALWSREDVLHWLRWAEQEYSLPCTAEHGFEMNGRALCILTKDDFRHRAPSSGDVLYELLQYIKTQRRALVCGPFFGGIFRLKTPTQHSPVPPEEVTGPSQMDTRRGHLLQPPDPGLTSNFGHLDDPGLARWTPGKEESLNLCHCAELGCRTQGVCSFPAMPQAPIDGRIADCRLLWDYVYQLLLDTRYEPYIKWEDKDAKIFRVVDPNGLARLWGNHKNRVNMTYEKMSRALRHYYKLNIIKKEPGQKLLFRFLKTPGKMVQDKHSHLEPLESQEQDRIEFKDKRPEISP
Particulars: protein: recombinant; tags: N-terminal GST; dsDNA, one strand shown. In a few lines:
as §1

The target of assay [16] is T11, ELF5 (Homo sapiens, UniProt Q9UKW6-2 1-255).
T11 sequence: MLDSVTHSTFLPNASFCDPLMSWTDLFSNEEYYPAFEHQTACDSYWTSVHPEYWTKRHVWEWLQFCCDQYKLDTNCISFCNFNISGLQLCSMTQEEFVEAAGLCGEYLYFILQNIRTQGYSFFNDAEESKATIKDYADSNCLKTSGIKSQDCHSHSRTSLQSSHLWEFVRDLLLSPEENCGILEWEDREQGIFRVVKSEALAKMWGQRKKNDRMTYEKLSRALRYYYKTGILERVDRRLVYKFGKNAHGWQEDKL
Particulars: protein: recombinant; tags: N-terminal GST; dsDNA, one strand shown. The essentials:
as §1

The target of assay [17] is T12, ETV3 (Homo sapiens, UniProt P41162-2 1-143).
T12 sequence: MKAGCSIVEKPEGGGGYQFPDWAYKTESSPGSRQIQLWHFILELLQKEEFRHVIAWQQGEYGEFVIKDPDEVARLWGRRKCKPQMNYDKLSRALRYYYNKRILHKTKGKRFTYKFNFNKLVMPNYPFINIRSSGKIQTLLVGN
Particulars: protein: recombinant; tags: N-terminal GST; dsDNA, one strand shown. The essentials:
as §1

The target of assay [18] is ETV6 (Homo sapiens, UniProt P41212 1-452). Particulars: protein: recombinant; tags: N-terminal GST; dsDNA, one strand shown. The essentials:
as §1

Chain of ETV5 (P41161 whole entry): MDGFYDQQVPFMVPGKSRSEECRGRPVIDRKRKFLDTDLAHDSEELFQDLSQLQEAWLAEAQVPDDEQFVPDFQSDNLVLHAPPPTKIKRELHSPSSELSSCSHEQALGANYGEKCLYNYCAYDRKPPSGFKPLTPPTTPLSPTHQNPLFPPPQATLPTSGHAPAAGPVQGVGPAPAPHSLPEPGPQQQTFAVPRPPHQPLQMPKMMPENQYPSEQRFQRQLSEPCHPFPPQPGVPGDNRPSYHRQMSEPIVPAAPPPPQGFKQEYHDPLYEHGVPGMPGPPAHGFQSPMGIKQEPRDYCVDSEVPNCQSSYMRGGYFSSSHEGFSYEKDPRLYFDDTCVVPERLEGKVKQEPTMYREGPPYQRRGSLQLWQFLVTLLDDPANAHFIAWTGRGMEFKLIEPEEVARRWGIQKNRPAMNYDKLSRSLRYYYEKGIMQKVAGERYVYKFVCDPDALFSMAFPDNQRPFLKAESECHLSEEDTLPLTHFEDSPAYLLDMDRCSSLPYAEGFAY
Chain of CRX (O43186 whole entry): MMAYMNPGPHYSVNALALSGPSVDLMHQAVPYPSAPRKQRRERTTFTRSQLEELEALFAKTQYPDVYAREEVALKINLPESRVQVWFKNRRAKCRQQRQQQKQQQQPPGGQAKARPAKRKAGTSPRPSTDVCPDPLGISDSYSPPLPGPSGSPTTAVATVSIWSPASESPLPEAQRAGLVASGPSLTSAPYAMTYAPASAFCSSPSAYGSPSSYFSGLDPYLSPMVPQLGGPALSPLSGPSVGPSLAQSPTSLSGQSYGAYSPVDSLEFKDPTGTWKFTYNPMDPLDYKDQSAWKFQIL
Chain of ETV1 (P50549 whole entry): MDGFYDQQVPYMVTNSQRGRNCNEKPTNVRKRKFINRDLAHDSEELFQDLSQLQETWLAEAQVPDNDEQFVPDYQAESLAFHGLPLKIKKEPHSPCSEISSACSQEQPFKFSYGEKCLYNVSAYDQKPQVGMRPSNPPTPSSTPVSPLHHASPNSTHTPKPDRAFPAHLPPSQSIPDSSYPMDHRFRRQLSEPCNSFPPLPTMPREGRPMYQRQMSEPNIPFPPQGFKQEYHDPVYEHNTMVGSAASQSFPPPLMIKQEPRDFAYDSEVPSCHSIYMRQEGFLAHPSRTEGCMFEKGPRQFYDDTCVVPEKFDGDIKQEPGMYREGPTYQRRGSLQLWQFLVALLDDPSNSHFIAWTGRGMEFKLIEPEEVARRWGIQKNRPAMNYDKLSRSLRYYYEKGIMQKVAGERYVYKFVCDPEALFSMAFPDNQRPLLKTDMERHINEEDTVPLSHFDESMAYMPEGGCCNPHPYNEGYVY
Chain of ETV6 (P41212 whole entry): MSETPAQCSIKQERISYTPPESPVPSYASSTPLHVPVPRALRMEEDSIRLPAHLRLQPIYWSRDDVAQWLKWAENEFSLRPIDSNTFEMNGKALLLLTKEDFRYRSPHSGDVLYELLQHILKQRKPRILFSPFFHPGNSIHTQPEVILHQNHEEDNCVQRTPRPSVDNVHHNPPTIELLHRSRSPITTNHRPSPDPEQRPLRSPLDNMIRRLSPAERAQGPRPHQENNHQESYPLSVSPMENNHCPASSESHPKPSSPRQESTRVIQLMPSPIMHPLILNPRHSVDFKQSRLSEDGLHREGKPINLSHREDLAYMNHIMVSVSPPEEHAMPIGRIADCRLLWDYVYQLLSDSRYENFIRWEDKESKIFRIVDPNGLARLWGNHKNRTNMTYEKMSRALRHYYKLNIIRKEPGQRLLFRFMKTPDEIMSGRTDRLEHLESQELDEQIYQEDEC

Regarding AGCACT, the binding signal is 1.51 fold enrichment (6-mer frequency, TF over GST control) in [1]; 1.37 fold enrichment (6-mer frequency, TF over GST control) in assay [2]; 1.19 fold enrichment (6-mer frequency, TF over GST control) in assay [3]; 1.32 fold enrichment (6-mer frequency, TF over GST control) in assay [4]; 1.44 fold enrichment (6-mer frequency, TF over GST control) in assay [5]; 1.31 fold enrichment (6-mer frequency, TF over GST control) in assay [6]. Besides, the binding signal in [7] is 1.46 fold enrichment (6-mer frequency, TF over GST control); in [8], 1.26 fold enrichment (6-mer frequency, TF over GST control); in assay [9], 1.18 fold enrichment (6-mer frequency, TF over GST control); in [10] it was 1.36 fold enrichment (6-mer frequency, TF over GST control); in assay [11], 1.44 fold enrichment (6-mer frequency, TF over GST control); in assay [12] it was 1.42 fold enrichment (6-mer frequency, TF over GST control). The binding signal in assay [13] was 1.43 fold enrichment (6-mer frequency, TF over GST control); in assay [14] it was 1.4 fold enrichment (6-mer frequency, TF over GST control); in [15] it was 1.43 fold enrichment (6-mer frequency, TF over GST control); in assay [16], 1.52 fold enrichment (6-mer frequency, TF over GST control); in assay [17], 1.39 fold enrichment (6-mer frequency, TF over GST control); in [18], 1.44 fold enrichment (6-mer frequency, TF over GST control).
